Active and inactive are the calls of the source. Unless noted, no rule for the calls is given here.
How the values were obtained:
[1] = system: Wnt5a (protein binding on small-molecule microarray); assay: Wnt5a binders on small-molecule microarray, primary screen, biophysical, 635/667 nm fluorescence (AID 1142); conditions: 635 nm fluorescence, higher = more signal;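 also: fluorescence read at 667 nm with signal to noise per printed feature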
[2] = cell viability in Huh7 cells, primary screen, cytotoxicity control for HCV replication inhibitor project, CellTiter-Glo luminescence, basal, 48 h (AID 1143); conditions: Huh7 HCV replicon, higher = more signal, called active from +8 up or from −8 down;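 also: Huh7 hepatoma cells carrying a hepatitis C replication reporter with no stimulus; test concentration not given here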
[3] = P. aeruginosa biofilm formation inhibitors, primary screen, PAO1 strain, BacTiter-Glo luminescence, LB-PBS (AID 1144); conditions: 12 h, higher = more signal
[4] = CREB reporter modulators without forskolin, primary screen, cell-based, PC12, CRE-LacZ reporter, unstimulated (AID 1145); conditions: no forskolin, luminescence, 4.5 h, higher = more signal, called active from +8 up or from −8 down
[5] = CREB reporter modulators under forskolin, primary screen, cell-based, PC12, CRE-LacZ reporter, forskolin-stimulated (AID 1146); conditions: luminescence, 4.5 h, higher = more signal, called active from +8 up or from −8 down;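 also: PC12 cells with 6xCRE LacZ reporter stimulated by forskolin 10 µM; beta-galactosidase reporter signal reflecting CREB driven transcription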
[6] = target: Streptavidin (Streptomyces avidinii) (UniProt P22629); assay: streptavidin binders on small-molecule microarray, primary screen, artefact control for SMM compound annotation, biophysical, 635/667 nm fluorescence (AID 1147); conditions: streptavidin binding, higher = more signal;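 also: signal reflects streptavidin binding to arrayed compounds as a control protein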
[7] = small-molecule binders of probe aInhba, primary screen, biochemical, small-molecule microarray, 635/667 nm fluorescence (AID 1148); conditions: higher = more signal;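 also: score merges 667nm spot fluorescence with signal-to-noise for antibody binding to printed compounds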
[8] = target: Torsin-1A (Homo sapiens) (UniProt O14656); assay: torsin A binders from cell lysate, primary screen, small-molecule microarray, wild-type, 635/667 nm (AID 1149); conditions: COS7 hTOR1A-WT lysate, 635 nm fluorescence, higher = more signal
[9] = target: Torsin-1A (Homo sapiens) (UniProt O14656); assay: small-molecule binders of mutant TOR1A in lysate, primary screen, cell lysate, small-molecule microarray, COS7 lysate, 635/667 nm fluorescence (AID 1150); conditions: COS7 hTOR1A mutant lysate, 635 nm fluorescence, higher = more signal;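 also: score pools 667 nm emission and signal to noise measuring lysate protein binding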
[10] = system: Sonic hedgehog protein (Shh); assay: small-molecule binders of Shh protein, primary screen, biochemical, small-molecule microarray, 635/667 nm fluorescence (AID 1151); conditions: small-molecule microarray binding, 635 nm fluorescence; higher = more signal;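 also: Shh protein binding to compounds spotted on small-molecule microarray slides; score combines spot fluorescence intensity with signal-to-noise across triplicate slides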
[11] = E. coli DRC41 culture turbidity changes, primary screen, E. coli filamentation inducer project, strain DRC41, OD650, 48 h (AID 1152);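 also: E. coli MC1000 strain DRC41 lacking acrAB efflux pump and sulA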; conditions: E. coli DRC41 (acrAB sulA), higher = more signal, called active from +8 up or from −8 down
[12] = small-molecule binders of probe aLefty1, primary screen, biochemical, small-molecule microarray, 635/667 nm fluorescence (AID 1153); conditions: higher = more signal;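 also: score merges spot fluorescence with signal-to-noise ratio from the scanned slide images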
[13] = PSAC antagonists in infected red cells, primary screen, cell-based, P. falciparum Indochina, OD700, 1 h (AID 1154); conditions: P. falciparum Indochina infected RBC osmotic lysis, higher = more signal, called active from +8 up or from −8 down
[14] = PSAC antagonists in infected red cells, primary screen, cell-based, P. falciparum Indochina, OD700, 2 h (AID 1155);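 also: lysis reports solute entry through the parasite surface anion channel PSAC; channel blockers reduce lysis of infected cells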; conditions: P. falciparum Indochina infected erythrocytes, osmotic lysis OD700; higher = more signal, called active from +8 up or from −8 down
[15] = osmotic lysis modulators in infected erythrocytes, primary screen, PSAC antagonist project, cell-based, P. falciparum Indochina, OD700, 3 h (AID 1156); conditions: higher = more signal, called active from +8 up or from −8 down
[16] = PSAC antagonists in infected red cells, primary screen, cell-based, P. falciparum Indochina, OD700, 18 h (AID 1157); conditions: P. falciparum Indochina infected erythrocytes, osmotic lysis OD700, 18 h; higher = more signal, called active from +8 up or from −8 down
[17] = modulators of S6 phosphorylation in cells, primary screen, cell-based, A549, cytoblot, luminescence, serum-stimulated (AID 1158); conditions: A549 phospho-S6 cytoblot, 5 h, higher = more signal;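 also: serum-stimulated A549 lung adenocarcinoma cells; signal is phosphorylated S6 detected by cytoblot immunostaining with HRP secondary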
[18] = target: NADPH oxidase 2 (Homo sapiens) (UniProt P04839); assay: NOX2-dependent H2O2 signal modulators, primary screen, NOX inhibitor project, cell-based, HEK293-NOX2, PMA-stimulated, Amplex Red fluorescence (AID 1159); conditions: 45 min, higher = more signal, called active from +8 up or from −8 down; also: test concentration not given here
[19] = target: NADPH oxidase 4 (Homo sapiens) (UniProt Q9NPH5); assay: NOX4-dependent H2O2 signal modulators, primary screen, NOX inhibitor project, cell-based, HEK293-NOX4, tetracycline-induced, Amplex Red fluorescence (AID 1160); conditions: 45 min, higher = more signal, called active from +8 up or from −8 down
[20] = target: NADPH oxidase 5 (Homo sapiens) (UniProt Q96PH1); assay: NOX5-dependent H2O2 signal modulators, primary screen, NOX inhibitor project, cell-based, HEK293-NOX5, Amplex Red fluorescence (AID 1161); conditions: HEK293-NOX5, ionomycin, 45 min, higher = more signal
Chain of NADPH oxidase 5 (Homo sapiens) (Q96PH1 whole entry, looked up): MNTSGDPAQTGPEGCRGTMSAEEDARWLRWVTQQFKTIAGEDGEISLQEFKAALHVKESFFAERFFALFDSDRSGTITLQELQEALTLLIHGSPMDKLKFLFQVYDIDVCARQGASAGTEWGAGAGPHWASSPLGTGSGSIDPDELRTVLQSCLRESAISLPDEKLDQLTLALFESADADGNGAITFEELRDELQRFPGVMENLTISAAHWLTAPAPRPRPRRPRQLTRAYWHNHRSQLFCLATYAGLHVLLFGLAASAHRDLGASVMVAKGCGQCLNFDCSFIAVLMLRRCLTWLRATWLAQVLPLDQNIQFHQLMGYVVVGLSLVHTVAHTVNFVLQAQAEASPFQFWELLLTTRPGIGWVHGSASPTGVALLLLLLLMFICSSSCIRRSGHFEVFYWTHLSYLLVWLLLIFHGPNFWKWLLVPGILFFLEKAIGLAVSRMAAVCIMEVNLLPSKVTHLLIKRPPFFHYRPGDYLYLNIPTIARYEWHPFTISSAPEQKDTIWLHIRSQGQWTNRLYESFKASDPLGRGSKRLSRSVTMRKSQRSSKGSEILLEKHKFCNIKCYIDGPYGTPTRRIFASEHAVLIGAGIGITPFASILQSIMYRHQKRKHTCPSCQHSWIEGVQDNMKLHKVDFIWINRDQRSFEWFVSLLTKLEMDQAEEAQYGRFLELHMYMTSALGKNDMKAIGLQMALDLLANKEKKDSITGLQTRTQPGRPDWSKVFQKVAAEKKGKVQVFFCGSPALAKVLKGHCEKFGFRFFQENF

Chain of Torsin-1A (Homo sapiens) (O14656 whole entry, looked up): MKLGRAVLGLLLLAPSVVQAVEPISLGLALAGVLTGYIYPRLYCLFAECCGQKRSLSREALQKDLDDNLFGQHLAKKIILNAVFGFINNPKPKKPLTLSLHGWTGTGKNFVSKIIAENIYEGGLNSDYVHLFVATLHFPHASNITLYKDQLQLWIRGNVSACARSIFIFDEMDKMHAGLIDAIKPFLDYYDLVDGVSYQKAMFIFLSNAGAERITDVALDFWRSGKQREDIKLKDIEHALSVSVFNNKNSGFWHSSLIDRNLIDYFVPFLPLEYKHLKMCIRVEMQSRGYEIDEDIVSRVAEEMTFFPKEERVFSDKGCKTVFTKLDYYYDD
Chain of Streptavidin (Streptomyces avidinii) (P22629 whole entry, looked up): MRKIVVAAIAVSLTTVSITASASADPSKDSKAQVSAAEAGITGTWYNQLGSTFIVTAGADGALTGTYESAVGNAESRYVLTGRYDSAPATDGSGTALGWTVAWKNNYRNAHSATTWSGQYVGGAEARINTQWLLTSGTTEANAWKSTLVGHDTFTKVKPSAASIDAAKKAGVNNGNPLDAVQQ
Chain of NADPH oxidase 2 (Homo sapiens) (P04839 whole entry, looked up): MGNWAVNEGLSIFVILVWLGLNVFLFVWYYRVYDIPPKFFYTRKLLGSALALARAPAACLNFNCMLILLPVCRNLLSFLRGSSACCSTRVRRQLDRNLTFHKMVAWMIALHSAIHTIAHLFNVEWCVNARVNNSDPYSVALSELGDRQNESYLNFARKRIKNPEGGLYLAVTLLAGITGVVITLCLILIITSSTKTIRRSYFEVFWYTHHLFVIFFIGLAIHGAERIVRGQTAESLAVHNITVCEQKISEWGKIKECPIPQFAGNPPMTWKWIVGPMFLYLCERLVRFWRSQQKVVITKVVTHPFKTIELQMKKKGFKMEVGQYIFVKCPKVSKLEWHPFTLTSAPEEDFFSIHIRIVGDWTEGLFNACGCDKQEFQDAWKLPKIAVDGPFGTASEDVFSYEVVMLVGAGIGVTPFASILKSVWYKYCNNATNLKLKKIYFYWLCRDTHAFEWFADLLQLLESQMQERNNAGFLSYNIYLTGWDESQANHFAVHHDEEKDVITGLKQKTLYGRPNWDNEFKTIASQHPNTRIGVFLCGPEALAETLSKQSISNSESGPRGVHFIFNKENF
Chain of NADPH oxidase 4 (Homo sapiens) (Q9NPH5 whole entry, looked up): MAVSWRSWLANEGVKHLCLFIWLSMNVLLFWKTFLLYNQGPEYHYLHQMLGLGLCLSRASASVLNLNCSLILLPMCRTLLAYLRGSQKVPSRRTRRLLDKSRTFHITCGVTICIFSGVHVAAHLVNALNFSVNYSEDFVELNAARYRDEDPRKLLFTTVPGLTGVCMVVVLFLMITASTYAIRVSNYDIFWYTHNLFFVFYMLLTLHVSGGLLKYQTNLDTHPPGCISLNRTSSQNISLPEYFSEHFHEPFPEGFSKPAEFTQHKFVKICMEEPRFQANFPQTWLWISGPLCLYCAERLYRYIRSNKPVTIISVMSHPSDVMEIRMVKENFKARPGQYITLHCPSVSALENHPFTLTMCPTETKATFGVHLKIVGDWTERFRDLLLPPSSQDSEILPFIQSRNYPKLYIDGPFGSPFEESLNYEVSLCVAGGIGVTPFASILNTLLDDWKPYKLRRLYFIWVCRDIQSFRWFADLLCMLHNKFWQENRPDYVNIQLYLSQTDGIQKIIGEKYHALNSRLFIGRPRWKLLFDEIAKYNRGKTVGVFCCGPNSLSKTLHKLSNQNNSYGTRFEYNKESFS

SMILES	composite z-score [1]	z-score [2]	z-score [3]	z-score [4]	z-score [5]	composite z-score [6]	composite z-score [7]	composite z-score [8]	composite z-score [9]	composite z-score [10]	z-score [11]	composite z-score [12]	z-score [13]	z-score [14]	z-score [15]	z-score [16]	z-score [17]	z-score [18]	z-score [19]	z-score [20]
COc1cc2c(cc1O)C(C1CC1)N(Cc1sc3ccccc3c1Cl)CC2 (stereo not given)	-0.207	-5.05 (inactive)	1.26 (inactive)	-0.671 (inactive)	1.82 (inactive)	0.583	-0.024	1.45	0.982	-0.206	-1.54 (inactive)	-0.0162	13.1 (active)	3.41 (inactive)	-0.449 (inactive)	1.33 (inactive)	-0.0956	-4.57 (inactive)	-2.68 (inactive)	-3.45
CCCC[C@@H]1C[C@H]1[C@@H](NC(=O)c1ccccc1)c1ccc(C(=O)OC)cc1	0.106	-0.977 (inactive)	-0.485 (inactive)	0.576 (inactive)	0.0003 (inactive)	-0.279	-0.018	-2.83	-0.686	-1.11	-2.42 (inactive)	0.357	12.2 (active)	1.91 (inactive)	0.57 (inactive)	0.643 (inactive)	-0.728	-1.14 (inactive)	-2.96 (inactive)	-0.585
CCOC(=O)C1=C[C@@H](C(C)(C)C)N(S(=O)(=O)c2ccc(C)cc2)[C@H]1c1ccc(F)cc1	0.219	-3.79 (inactive)	0.673 (inactive)	0.0423 (inactive)	0.81 (inactive)	1.1	0.255	0.159	0.575	0.584	-1.68 (inactive)	-0.0162	0.957 (inactive)	0.716 (inactive)	-0.862 (inactive)	0.634 (inactive)	-0.827	-0.829 (inactive)	-0.217 (inactive)	0.821
COc1ccc(C(=O)Nc2ccc(CN3C(=O)[C@]4(O[C@H](CCO)[C@@H]([Si](C)(C)c5ccc(OC)cc5)[C@@H]4C)c4ccccc43)cc2)cc1	0.406	-7.95 (inactive)	-0.925 (inactive)	8.84 (active)	-1.89 (inactive)	0.566	0.0014	0.108	0.165	1.48	-1.37 (inactive)	0.199	5.29 (inactive)	2.11 (inactive)	-0.205 (inactive)	2.12 (inactive)	-1.38	-6.37 (inactive)	-2.55 (inactive)	-1.54
CC(C)NC(=O)[C@@]1(C)c2ccccc2C(=O)N(Cc2cc(C(F)(F)F)cc(C(F)(F)F)c2)[C@H]1c1ccc(CO)cc1	-0.533	-3.78 (inactive)	1.03 (inactive)	0.648 (inactive)	-0.405 (inactive)	-0.417	-0.269	-0.979	-0.723	-0.328	-0.204 (inactive)	0.0328	11.8 (active)	1.66 (inactive)	1.35 (inactive)	0.377 (inactive)	0.401	-1.13 (inactive)	0.154 (inactive)	0.685
COCCOC(=O)N1C(=O)[C@@]2(c3cc(C#Cc4ccc(OC)cc4)ccc31)[C@H](c1ccccc1OCCO)N1[C@H](c3ccccc3)[C@H](c3ccccc3)OC(=O)[C@H]1[C@@H]2C(=O)NC[C@H](O)c1ccccc1	0.609	-3.23 (inactive)	-0.436 (inactive)	-0.602 (inactive)	-0.0611 (inactive)	0.115	0.143	0.175	0.525	2.21	0.216 (inactive)	0.396	2.92 (inactive)	2.16 (inactive)	-0.76 (inactive)	0.804 (inactive)	-0.325	1.16 (inactive)	1.16 (inactive)	0.967
COc1ccccc1CN1C(=O)c2ccccc2[C@@H](C(=O)NC2CC2)[C@@H]1c1ccc(CO)cc1	0.845	-0.132 (inactive)	0.217 (inactive)	-0.709 (inactive)	-1.03 (inactive)	0.53	0.297	0.848	0.385	1.8	0.818 (inactive)	0.16	2.49 (inactive)	0.873 (inactive)	1.59 (inactive)	0.818 (inactive)	-0.291	0.211 (inactive)	0.48 (inactive)	0.718
C=CCOC(=O)[C@H]1[C@@H]2C(=O)O[C@@H](c3ccccc3)[C@@H](c3ccccc3)N2[C@@H](c2ccc(OCCOC(=O)[C@@H]3C[C@@H]4C(=O)N[C@@H](CC(C)C)C(=O)N4[C@@H]3c3ccc(O)cc3)cc2)[C@]12C(=O)Nc1ccccc12	0.384	-1.37 (inactive)	-1.04 (inactive)	-0.541 (inactive)	0.0707 (inactive)	0.359	0.0442	0.941	0.95	2.08	0.204 (inactive)	0.439	3.03 (inactive)	1.3 (inactive)	4.45 (inactive)	1.04 (inactive)	-0.197	1.63 (inactive)	1.18 (inactive)	1.49
C=C(CCCC)/C(=C/C[C@H](OC(C)=O)c1ccccc1OCCO)c1cc(C(=O)OC)ccc1OC	0.0205	-3.83 (inactive)	0.437 (inactive)	13.3 (active)	-0.671 (inactive)	-0.24	-0.157	-0.266	-0.174	0.199	1.02 (inactive)	-0.0046	15.1 (active)	0.621 (inactive)	2.54 (inactive)	-1.43 (inactive)	0.708	0.254 (inactive)	0.101 (inactive)	-1.92
C[N+](C)(C)CCCCCCNC(=O)[C@@H]1C[C@@H]2C(=O)N[C@@H](Cc3ccccc3)C(=O)N2[C@@H]1c1cccc(OCCO)c1	0.122	-0.428 (inactive)	-0.573 (inactive)	-1.22 (inactive)	-1.04 (inactive)	0.0123	-0.0918	0.787	1.51	1.92	1.49 (inactive)	0.0588	10.1 (active)	1.34 (inactive)	1.42 (inactive)	0.349 (inactive)	0.0757	1.39 (inactive)	1.66 (inactive)	1.05
O=C(c1ccccc1)N1C(=O)[C@@]2(Cc3ccccc31)N=C(c1ccc(OCCCO)cc1)O[C@H]2c1ccccc1	0.54	-4.44 (inactive)	0.849 (inactive)	1.11 (inactive)	1.28 (inactive)	0.353	0.346	0.388	1.01	1.27	-0.632 (inactive)	0.554	14.6 (active)	2.37 (inactive)	3.04 (inactive)	1.03 (inactive)	-0.256	-0.595 (inactive)	-0.0485 (inactive)	-1.74
CC(C)NC(=O)[C@@]1(c2ccc([N+](=O)[O-])cc2)CC(=O)N(C2CCCCC2)[C@@H]1c1ccc(CO)cc1I	-0.0239	-4.27 (inactive)	1.11 (inactive)	1.04 (inactive)	-0.727 (inactive)	-0.154	0.0497	0.0498	0.242	-0.241	1.36 (inactive)	0.533	15.8 (active)	2.08 (inactive)	1.07 (inactive)	0.966 (inactive)	-0.0892	0.824 (inactive)	-1.57 (inactive)	1.45
NC(=O)[C@@H]1[C@H]2C(=O)O[C@H](c3ccccc3)[C@H](c3ccccc3)N2[C@H](c2ccc(O)cc2)[C@@]12C(=O)Nc1ccccc12	-0.766	-4.14 (inactive)	-0.609 (inactive)	-0.491 (inactive)	0.276 (inactive)	-0.99	-0.152	-2.99	-2.06	0.154	0.428 (inactive)	0.157	1.19 (inactive)	-0.619 (inactive)	-0.267 (inactive)	-2.21 (inactive)	1.57	-1.93 (inactive)	-1.13 (inactive)	-0.42
CC(C)=CCN[C@H](CO)c1ccccc1	-0.249	-3.85 (inactive)	-0.0678 (inactive)	-1.05 (inactive)	0.0877 (inactive)	0.0079	0.102	-0.801	0.324	0.627	-0.209 (inactive)	-0.114	0.128 (inactive)	-0.916 (inactive)	0.198 (inactive)	-2.39 (inactive)	0.983	-0.763 (inactive)	-0.688 (inactive)	-1.61
COC(=O)c1c(CC[C@@H](CO)NC(=O)NCCn2cc(C3(O)CCCC3)nn2)oc(C(C)=O)c1C(=O)OC	-0.344	-0.177 (inactive)	0.699 (inactive)	0.978 (inactive)	-0.194 (inactive)	0.102	-0.203	-0.0395	0.105	-0.303	-1.2 (inactive)	-0.403	2.06 (inactive)	0.474 (inactive)	1.29 (inactive)	0.533 (inactive)	-0.359	-0.278 (inactive)	0.233 (inactive)	-0.666
CN1C=C(C(=O)OCCS(C)(=O)=O)C(C(=O)OCCS(C)(=O)=O)=CC(c2ccc(CO)cc2)=CC1C1CC1 (stereo not given)	0.0929	-0.95 (inactive)	0.706 (inactive)	-0.205 (inactive)	-0.507 (inactive)	-0.0005	0.149	0.738	0.5	0.457	0.225 (inactive)	-0.147	11.3 (active)	1.46 (inactive)	-0.107 (inactive)	0.897 (inactive)	0.116	-2.88 (inactive)	-1.13 (inactive)	-2.52
CC(C)N1C(=O)C[C@@](C(=O)NCC(F)(F)F)(c2ccc([N+](=O)[O-])cc2)[C@H]1c1ccc(CO)cc1	-0.492	-4.06 (inactive)	-1.76 (inactive)	-0.761 (inactive)	-1.24 (inactive)	0.14	-0.128	0.894	0.0412	1.24	1.09 (inactive)	-0.101	0.642 (inactive)	-0.558 (inactive)	0.533 (inactive)	-1.68 (inactive)	2.47	0.271 (inactive)	0.465 (inactive)	-0.127

Reference: PubChem BioAssay
